# Assay outcomes deposited in PubChem BioAssay by National Center for Advancing Translational Sciences (NCATS).
# An excerpt weighted towards active compounds, which were near 9.9% of everything screened.
# MCF10A rerep: DNA re-replication induction in MCF 10a cells; MCF 10A DNA re-replication, Hoechst nuclear intensity, 48 h; Potency, µM (highest dose often 46.1 µM), most hits filed as activators; 350,000 compounds, 2.9% hits; further: nearly all actives have a fitted effect of over 50% in size
# SW480 rerep: DNA re-replication induction in SW480 cells; SW480 DNA re-replication, Hoechst DNA content imaging, 48 h; Potency, µM (highest dose often 46.1 µM), most hits filed as activators; 340,000 compounds, 1.8% hits; AID 624297; further: nearly all actives have a fitted effect of over 55% in size
#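 Quantitative HTS format with DMSO vehicle controls; 48 hr drug incubation at 37 C, then 40 min Hoechst staining and scanning imager measurement at 405 nm excitation.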
# IL1B secr inh: inflammasome signaling inhibition, IL-1 beta readout | THP-1 LPS/ATP IL-1B secretion, AlphaLISA, 16 h; hits give low values | activity change, % at 57.5 µM | 360,000 compounds, 4.7% hits | AID 743279; in the data active means activity change below about -50%; inconclusive means mostly about -30% to -49%
#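 THP-1 cells pretreated 1 hr with compounds (up to 57.5 uM final), then stimulated with LPS (250 ng/mL final) plus ATP (1.25 mM final); secreted IL-1B measured by AlphaLISA after 16 hr, decreased signal indicating inhibition.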
# KB-V1 cytotox: KB-V1 MDR subline cytotoxicity; KB-V1 MDR cells viability, CellTiter-Glo, 72 h; Potency, µM (highest dose often 46.1 µM), usual class: cytotoxic; 400,000 compounds, 3.4% hits; AID 1347076; further: nearly all actives have a fitted effect of over 60% in size
#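 Cells of the MDR subline KB-V1 are plated, dosed with compound at multiple concentrations, and incubated 72 h at 37 degrees C; CellTiter-Glo is then added and luminescence read after 10 min.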
# KB-3-1 tox: kills parental KB-3-1 adenocarcinoma cells; KB-3-1 viability, CellTiter-Glo ATP luminescence, 72 h; Potency, µM (highest dose often 46.1 µM), usual class: cytotoxic; 400,000 compounds, 1.4% hits; further: nearly all actives have a fitted effect of over 60% in size
#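 72 h, 37 °C compound treatment of KB-3-1 parental cells; CellTiter-Glo added, 10 min, luminescence read. Data corrected against DMSO-only plates and normalized before curve fitting.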
# Numbers stand for hits; – = inactive; ? = inconclusive; · = no result given. Unless noted, the call rests on the fitted dose curve; in most records, active means well fitted curve in the direction sought with a large enough effect; inconclusive means small, poorly fitted or top-dose-only effect, or another doubt; inactive means no such curve, though single readings can be large; an effect the other way counts as inactive or inconclusive.
SMILES,MCF10A rerep,SW480 rerep,IL1B secr inh,KB-V1 cytotox,KB-3-1 tox
Cc1ccc(C)c(NC(=O)C2(C)CC3c4ccccc4C2c2ccccc23)c1 (stereo not drawn),–,–,–,–,–
OCCNCc1cc(Br)ccc1OCc1ccccc1Cl,?,–,-58.8,?,?
Cc1cc(NC(=O)CSc2nc(-c3ccco3)cc(C(F)(F)F)n2)no1,3.3µM,0.73µM,–,?,0.82µM
O=C(NCc1ccccc1)c1ccc(-c2ccc(F)cc2)o1,–,–,–,18µM,–
CC(C)(C)c1cc(NC(=O)Nc2ccc(Br)cc2Cl)no1,?,–,-56.7,–,–
CC1=C(C(=O)Nc2ccccc2F)C(c2ccsc2)C2=C(CC(C)(C)CC2=O)N1 (stereo not drawn),–,?,–,–,?
CC(c1ccccc1)C1C(C#N)=C(N)OC2=C1C(=O)CC(C)(C)C2 (stereo not drawn),–,–,–,–,–
CCN1CCCC1CNC(=O)C(=O)NCCc1ccc(OC)c(OC)c1 (stereo not drawn),–,–,–,–,–
COc1ccccc1C(=O)Nc1c(C(=O)N2CCN(C)CC2)oc2ccccc12,–,–,-60,–,–
O=C(O)CSc1cc(NS(=O)(=O)c2ccc(Br)cc2)c2ccccc2c1O,?,?,-51,?,–
O=C(c1cccs1)N(c1ccc(Br)cc1)C1C=CS(=O)(=O)C1 (stereo not drawn),–,–,–,–,–
O=C(NCc1cccnc1)/C(=C/c1ccc(-c2cccc(C(F)(F)F)c2)o1)NC(=O)c1ccccc1,?,–,–,16.4µM,–
Cc1ccc(C)c(NC(=O)COC(=O)c2cccc3c2C(=O)c2ccccc2C3=O)c1,–,13µM,–,15µM,?
CCCCOC(=O)c1ccc(NC(=O)CSC2=Nc3ccccc3C3CC=NN23)cc1 (stereo not drawn),–,–,–,–,–
COC(=O)c1ccn(CC(=O)NC2CCCCC2)n1,–,–,–,–,–
COC(=O)c1ccc(NC(=S)N(Cc2cccnc2)Cc2ccco2)cc1,–,–,–,–,–
